Data on 11 compounds can be found in PubChem BioAssay (NCATS).

Each structure is given as a SMILES string. Inconclusive results are not listed. Active and inactive are the calls of the source. Unless noted, calls follow the shape of the dose curve; as a rule, active = well fitted curve in the direction sought with a large enough effect; inconclusive = small, poorly fitted or top-dose-only effect, or another doubt; inactive = no such curve, though single readings can be large; an effect the other way counts as inactive or inconclusive.

For assay [1], the target named is ATP-dependent 6-phosphofructokinase (Trypanosoma brucei brucei) (UniProt O15648). The assay can be described thus: qHTS Assay to Find Inhibitors of T. brucei phosphofructokinase: hit validation (AID 492961).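 Also: luminescence reports ADP formed as PFK phosphorylates fructose-6-phosphate with ATP; series mostly up to about 51 µM; % is scaled to controls: 0 for no effect and ±100 for the full control effect.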 The gist of the method:
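In this biochemical qHTS validation, titrated compounds were tested against 1.25 nM PFK with 0.1 mM ATP and 0.5 mM F6P. Percent activity came from controls lacking or containing enzyme.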

A short description of assay [2]: Validation screen for small molecules that induce genotoxicity in human embryonic kidney (HEK293T) cells expressing luciferase-tagged ELG1 (AID 493106). Also: 0% is about no effect. An outline of the steps:
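Reporter-gene quantitative HTS in HEK293T cells carrying luciferase-tagged ELG1, whose level climbs under genotoxic stress. Compound exposure lasts 16 hr at 37 °C before luciferase detection.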

The target of assay [3] is ATPase family AAA domain-containing protein 5 (Homo sapiens) (UniProt Q96QE3). The assay can be described thus: Validation screen for small molecules that inhibit ELG1-dependent DNA repair in human embryonic kidney (HEK293T) cells expressing luciferase-tagged ELG1 (AID 493107). Also: nearly all actives have a fitted effect of over 70% in size. Also: potency is read from the fitted curve at half-maximal effect. The gist of the method:
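Quantitative HTS in HEK293T cells carrying luciferase-tagged ELG1, stimulated with 5-fluorouridine alongside compound for 16 hr. Loss of luciferase signal marks inhibition of ELG1 response.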

Assay [4] has as its target Thyrotropin-releasing hormone receptor (Homo sapiens) (UniProt P34981). The assay can be described thus: qHTS for Small Molecule Agonists and Allosteric Enhancers of Human TRH Receptor: Validation Screen for Agonists (AID 493127;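 active = calcium activation more than 3 SD above the typical response in the agonist read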;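 also: intracellular calcium rise by fluo-8 fluorescence before TRH EC20 addition; 0% is about no effect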). Conditions: TRH receptor agonist cell assay; at 2 µM; stronger effect = higher value. An outline of the steps:
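Gq-coupled calcium mobilization in TRHR cells after compound addition, monitored kinetically with fluo-8 dye on an FDSS reader.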

The nature of assay [5]: Nrf2 qHTS screen for inhibitors: Validation (AID 493153; active = well fitted inhibition curve with a large enough effect in the main read-out, with a control signal flat, not every such curve was filed as active). As to conditions: Potency: luciferase luminescence; viability change: measured here: cytotoxicity max response. An outline of the steps:
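Dose-response validation uses reporter A549 cells with firefly luciferase under an antioxidant response element. Compounds stay on cells 18-24 h at 37°C, and luminescence indicates Nrf2-driven transcription.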

Assay [6] in a line: qHTS for Inhibitors of Cell Surface uPA Generation: Validation Assay (AID 493164).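 Also: RAW 264.7 macrophage cells exposed to compound for 18 h; 0% is about no effect.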 An outline of the steps:
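RAW 264.7, 4000 cells/well, o/n plating; cpd 7-pt 1:5 dilution 2.45 nM–38.3 uM final; 18 h, 37 C/5% CO2; ATP-Lite, 5 s luminescence exposure.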

The target of assay [7] is Galactokinase (Homo sapiens) (UniProt P51570). The assay can be described thus: qHTS Validation Assay for Inhibitors of Human Galactokinase (GALK) (AID 493189). Also: 0% is about no effect. The gist of the method:
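5 nM GALK / 100 uM galactose / 35 uM ATP, 20 mM HEPES pH8.0, 5 mM MgCl2, 60 mM NaCl, 1 mM DTT, 0.01% BSA (final). RT 1 h; Kinase-Glo Plus luminescence.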

For assay [8], the target named is Peptidyl-prolyl cis-trans isomerase NIMA-interacting 1 (Homo sapiens) (UniProt Q13526). The assay can be described thus: qHTS Validation Assay to Find Inhibitors of Pin1 (AID 504536; active = well fitted inhibition curve with a large enough effect in the polarisation, with a control signal flat, not every such curve was filed as active; the % refers to the polarisation;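 also: 0% = full Pin1 enzyme wells and -100% = no-enzyme wells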). An outline of the steps: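 Fluorescence polarization competition: compounds (titration) displace HiFluor-488-labeled Pin1-1b peptide from Pin1 (0.3 uM final) in pH 7.5 HEPES buffer with DTT, 10 min at room temperature; %Activity normalized to no-enzyme wells, curves fitted.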

Assay [9] has as its target Phosphoglycerate kinase, glycosomal (Trypanosoma brucei brucei) (UniProt P07378). The assay can be described thus: qHTS Validation Assay to Find Inhibitors of Phosphoglycerate Kinase (AID 504547). Also: potency is read from the fitted curve at half-maximal effect. An outline of the steps:
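Inhibition of the enzyme is judged by a Kinase-Glo Plus luminescent signal following a one-hour incubation at room temperature. Because 1,3-BPG is unstable, it is made in situ by GAPDH at 100nM final; no-PGK wells define the baseline.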

Assay [10] deals with Ubiquitin carboxyl-terminal hydrolase 1 (Homo sapiens) (UniProt O94782). The assay can be described thus: Inhibitors of USP1/UAF1: Pilot qHTS (AID 504865).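 Also: rhodamine fluorescence freed from ubiquitin-rhodamine substrate followed over time; top concentration of the series differs between compounds; % is scaled to controls: 0 for no effect and ±100 for the full control effect; nearly all actives have a fitted effect of over 35% in size.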 An outline of the steps:
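In 50mM HEPES pH 7.8 containing 0.5mM EDTA, 1mM TCEP, 0.1 mg/ml BSA and 0.01% Tween-20, 1nM USP1/UAF1 is exposed to compound for 15 min, then Ub-Rho (150nM final) is added and fluorescence is read over time.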

In assay [11] the target is DNA dC->dU-editing enzyme APOBEC-3G (Homo sapiens) (UniProt Q9HC16). The assay can be described thus: qHTS for inhibitors of Vif-A3G interactions: Validation (AID 588379). Also: 0% is about no effect. An outline of the steps:
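HeLa cells stably expressing Vif and A3G-eYFP, 700 cells/well, incubated overnight at 37 deg C, then exposed to compound overnight at 37 deg C. Inhibition of Vif-mediated degradation read as increased yellow fluorescence (Ex 488/Em 500-530) by laser-scanning cytometry.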

In assay [12] the target is phosphoglycerate mutase (Leishmania major) (UniProt Q4Q090). The assay can be described thus: qHTS Validation Assay to Find Inhibitors of Phosphoglycerate Mutase (AID 504548). Also: series mostly up to about 58 µM; % is scaled to controls: 0 for no effect and ±100 for the full control effect. An outline of the steps:
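Lm PGAM at 1.25 nM final with substrate in 100 mM TEA pH 7.6, 5 mM MgCl2, 0.01% Tween-20; 45 min at room temperature. Kinase-GloPlus added, 10 min, end-point luminescence read.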

Assay [13] is described as follows: qHTS for Inhibitors of ATXN expression: Validation of Cytotoxic Assay (AID 588349).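 Also: cells exposed to compound for 72 hr; % is scaled to controls: 0 for no effect and ±100 for the full control effect.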 The gist of the method:
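HEK293, compound dose series, 72 hr / 37 degrees C; viability via CellTiter Glo (intracellular ATP).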

Assay [14] can be described thus: qHTS for Inhibitors of ATXN expression: Validation (AID 588378). Also: series mostly up to about 57 µM; % is scaled to controls: 0 for no effect and ±100 for the full control effect; nearly all actives have a fitted effect of over 75% in size. An outline of the steps:
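Compounds were pinned onto attached HEK293 cells carrying an ATXN2-firefly luciferase construct and incubated 24 hrs at 37 degrees C. Each well then received a fluorescent viability reagent followed by luciferase substrate for end-point luminescence.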

Assay [15] deals with Estrogen receptor (Homo sapiens) (UniProt P03372). The assay can be described thus: qHTS assay for small molecule antagonists of estrogen receptor alpha signaling (AID 588513; active = well fitted curve in the direction sought with a large enough effect in the signal ratio, with a control signal flat, not every such curve was filed as active; the % refers to the signal ratio; also: % is scaled to controls: 0 for no effect and ±100 for the full control effect). An outline of the steps:
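Fluorescence from CCF4 substrate after 2 h at room temperature gave reporter activity; cells had been exposed to compound and 0.5nM 17-beta-estradiol for 18 h at 37 C. Hill-equation fitting yielded IC50 and maximal response.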

Assay [16] shares this target. The assay can be described thus: qHTS assay for small molecule agonists of estrogen receptor alpha signaling (AID 588514; calls by dose curve;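 also: 0% = vehicle only and 100% = reference agonist; nearly all actives have a fitted effect of over 70% in size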). An outline of the steps:
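Reporter-gene assay. […] controls beta-lactamase in HEK 293 GripTite cells; after 18 hrs with compound, CCF4 substrate is added for 2 hrs and fluorescence is read.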

For assay [17], the target named is Bile acid receptor (Homo sapiens) (UniProt Q96RI1). The assay can be described thus: qHTS assay for small molecule antagonists of farnesoid X receptor signaling (AID 588526; calls by dose curve; also: % is scaled to controls: 0 for no effect and ±100 for the full control effect). An outline of the steps:
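Beta-lactamase reporter antagonist mode: HEK293T FXR-UAS-bla cells, titrated compound, CDCA stimulation, 16 h 37 C, CCF4 dye 2 h RT. Data normalized to CDCA 50 uM and DMSO; Hill-fit IC50.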

In assay [18] the target is Androgen receptor (Homo sapiens) (UniProt P10275). The assay can be described thus: qHTS assay for small molecule agonists of androgen receptor signaling (AID 588515; active = well fitted curve in the direction sought with a large enough effect in the signal ratio, with a control signal flat; the % refers to the signal ratio; also: % is scaled to controls: 0 for no effect and ±100 for the full control effect). Conditions: AR-UAS-bla HEK293, beta-lactamase ratio, agonist 16 h; stronger effect = higher value. The gist of the method:
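EC50 and efficacy came from Hill fits of titrations (up to 92 uM) normalized to 30 nM R1881 as 100% and DMSO as 0%. Compound exposure was 16 h at 37 C on AR-UAS-bla HEK293 cells, with a 405/460/530 nm CCF4 fluorescence read.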

For assay [19] the target is unchanged. The assay can be described thus: qHTS assay for small molecule antagonists of androgen receptor signaling (AID 588516; active = well fitted curve in the direction sought with a large enough effect in the signal ratio, with a control signal flat, not every such curve was filed as active; the % refers to the signal ratio; also: % is scaled to controls: 0 for no effect and ±100 for the full control effect). The gist of the method:
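Cells were plated and incubated 5 h, compounds added in titration, then R1881 (10 nM final) as agonist. After 16 h at 37 C, CCF4 substrate was loaded for 2 h at room temperature and fluorescence measured.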

Assay [20] is described as follows: Validation screen for small molecules that induce DNA re-replication in SW480 colon adenocarcinoma cells (AID 504364). Also: 0% is about no effect. The gist of the method:
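Cells are treated 48 hr with test compound, stained 40 min with Hoechst at 37 C, and scanned for nuclear fluorescence; compounds inducing re-replication increase nuclei with elevated intensity.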

Sequence of ATP-dependent 6-phosphofructokinase (Trypanosoma brucei brucei) (O15648 whole entry, looked up): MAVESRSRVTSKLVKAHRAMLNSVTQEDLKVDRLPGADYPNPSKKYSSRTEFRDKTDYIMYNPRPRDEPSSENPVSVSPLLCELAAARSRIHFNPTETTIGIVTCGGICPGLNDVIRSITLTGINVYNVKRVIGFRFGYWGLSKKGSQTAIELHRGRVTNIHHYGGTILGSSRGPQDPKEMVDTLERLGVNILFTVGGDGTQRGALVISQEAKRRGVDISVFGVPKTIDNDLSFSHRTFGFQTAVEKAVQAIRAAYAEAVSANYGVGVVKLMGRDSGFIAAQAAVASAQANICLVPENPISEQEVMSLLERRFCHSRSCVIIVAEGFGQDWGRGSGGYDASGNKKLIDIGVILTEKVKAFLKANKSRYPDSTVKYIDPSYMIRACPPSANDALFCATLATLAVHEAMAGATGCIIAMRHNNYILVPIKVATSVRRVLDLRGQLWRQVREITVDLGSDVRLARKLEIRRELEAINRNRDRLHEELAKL
Sequence of Thyrotropin-releasing hormone receptor (Homo sapiens) (P34981 whole entry, looked up): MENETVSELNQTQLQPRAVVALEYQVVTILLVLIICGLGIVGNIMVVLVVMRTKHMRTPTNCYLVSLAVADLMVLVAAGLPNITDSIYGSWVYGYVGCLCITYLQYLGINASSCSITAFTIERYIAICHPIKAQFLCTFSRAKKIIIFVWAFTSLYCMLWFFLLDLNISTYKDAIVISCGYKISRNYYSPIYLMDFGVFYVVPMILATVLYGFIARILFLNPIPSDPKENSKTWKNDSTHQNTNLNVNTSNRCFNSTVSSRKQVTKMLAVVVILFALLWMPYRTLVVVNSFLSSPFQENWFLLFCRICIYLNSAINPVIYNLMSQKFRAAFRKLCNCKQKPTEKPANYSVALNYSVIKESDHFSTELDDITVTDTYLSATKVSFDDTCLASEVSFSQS
Sequence of Ubiquitin carboxyl-terminal hydrolase 1 (Homo sapiens) (O94782 whole entry, looked up): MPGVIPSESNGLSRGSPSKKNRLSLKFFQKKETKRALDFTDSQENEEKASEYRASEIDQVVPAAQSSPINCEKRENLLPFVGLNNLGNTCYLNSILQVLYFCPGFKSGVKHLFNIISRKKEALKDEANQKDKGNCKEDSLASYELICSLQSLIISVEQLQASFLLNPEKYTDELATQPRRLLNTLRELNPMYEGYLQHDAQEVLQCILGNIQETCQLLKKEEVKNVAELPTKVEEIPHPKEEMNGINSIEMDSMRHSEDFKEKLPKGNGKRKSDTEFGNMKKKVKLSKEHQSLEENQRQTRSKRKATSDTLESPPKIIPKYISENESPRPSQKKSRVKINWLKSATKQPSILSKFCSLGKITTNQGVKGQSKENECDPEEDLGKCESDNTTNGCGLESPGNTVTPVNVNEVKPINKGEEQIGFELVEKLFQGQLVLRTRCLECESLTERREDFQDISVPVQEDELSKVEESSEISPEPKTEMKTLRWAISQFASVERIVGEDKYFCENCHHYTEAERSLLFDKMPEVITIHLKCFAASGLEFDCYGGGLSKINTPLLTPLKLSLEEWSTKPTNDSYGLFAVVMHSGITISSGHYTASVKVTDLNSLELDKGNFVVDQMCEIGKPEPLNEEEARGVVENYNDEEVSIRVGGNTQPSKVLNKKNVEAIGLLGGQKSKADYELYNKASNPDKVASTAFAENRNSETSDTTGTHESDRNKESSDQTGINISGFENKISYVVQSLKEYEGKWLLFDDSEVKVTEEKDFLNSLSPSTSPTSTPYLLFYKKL
Sequence of Galactokinase (Homo sapiens) (P51570 whole entry, looked up): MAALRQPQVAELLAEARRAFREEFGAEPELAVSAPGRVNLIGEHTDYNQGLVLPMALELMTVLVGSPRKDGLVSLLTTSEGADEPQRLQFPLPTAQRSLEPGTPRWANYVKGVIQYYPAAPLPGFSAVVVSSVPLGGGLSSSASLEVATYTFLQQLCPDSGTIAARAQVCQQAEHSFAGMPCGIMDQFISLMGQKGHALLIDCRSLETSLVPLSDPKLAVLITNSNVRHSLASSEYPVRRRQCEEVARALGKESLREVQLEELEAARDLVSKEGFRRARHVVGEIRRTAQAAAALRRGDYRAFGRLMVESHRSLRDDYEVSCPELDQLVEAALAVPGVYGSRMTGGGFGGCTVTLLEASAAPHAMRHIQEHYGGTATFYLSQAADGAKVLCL
Sequence of Estrogen receptor (Homo sapiens) (P03372 whole entry, looked up): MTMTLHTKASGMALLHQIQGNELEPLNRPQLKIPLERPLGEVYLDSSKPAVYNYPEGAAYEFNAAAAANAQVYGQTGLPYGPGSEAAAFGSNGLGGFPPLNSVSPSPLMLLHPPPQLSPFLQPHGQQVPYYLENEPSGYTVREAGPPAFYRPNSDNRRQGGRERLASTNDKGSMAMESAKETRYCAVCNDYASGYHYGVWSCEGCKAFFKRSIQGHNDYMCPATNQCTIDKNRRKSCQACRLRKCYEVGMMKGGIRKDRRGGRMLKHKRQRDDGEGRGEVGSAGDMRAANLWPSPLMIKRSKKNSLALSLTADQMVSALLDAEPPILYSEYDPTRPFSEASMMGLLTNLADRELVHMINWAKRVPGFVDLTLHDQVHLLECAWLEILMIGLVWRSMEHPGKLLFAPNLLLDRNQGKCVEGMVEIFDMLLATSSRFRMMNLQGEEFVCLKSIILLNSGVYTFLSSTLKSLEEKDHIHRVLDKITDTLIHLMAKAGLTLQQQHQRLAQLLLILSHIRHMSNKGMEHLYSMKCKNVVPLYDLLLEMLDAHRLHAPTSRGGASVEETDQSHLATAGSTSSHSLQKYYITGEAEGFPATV
Sequence of ATPase family AAA domain-containing protein 5 (Homo sapiens) (Q96QE3 whole entry, looked up, the tested form may be a part): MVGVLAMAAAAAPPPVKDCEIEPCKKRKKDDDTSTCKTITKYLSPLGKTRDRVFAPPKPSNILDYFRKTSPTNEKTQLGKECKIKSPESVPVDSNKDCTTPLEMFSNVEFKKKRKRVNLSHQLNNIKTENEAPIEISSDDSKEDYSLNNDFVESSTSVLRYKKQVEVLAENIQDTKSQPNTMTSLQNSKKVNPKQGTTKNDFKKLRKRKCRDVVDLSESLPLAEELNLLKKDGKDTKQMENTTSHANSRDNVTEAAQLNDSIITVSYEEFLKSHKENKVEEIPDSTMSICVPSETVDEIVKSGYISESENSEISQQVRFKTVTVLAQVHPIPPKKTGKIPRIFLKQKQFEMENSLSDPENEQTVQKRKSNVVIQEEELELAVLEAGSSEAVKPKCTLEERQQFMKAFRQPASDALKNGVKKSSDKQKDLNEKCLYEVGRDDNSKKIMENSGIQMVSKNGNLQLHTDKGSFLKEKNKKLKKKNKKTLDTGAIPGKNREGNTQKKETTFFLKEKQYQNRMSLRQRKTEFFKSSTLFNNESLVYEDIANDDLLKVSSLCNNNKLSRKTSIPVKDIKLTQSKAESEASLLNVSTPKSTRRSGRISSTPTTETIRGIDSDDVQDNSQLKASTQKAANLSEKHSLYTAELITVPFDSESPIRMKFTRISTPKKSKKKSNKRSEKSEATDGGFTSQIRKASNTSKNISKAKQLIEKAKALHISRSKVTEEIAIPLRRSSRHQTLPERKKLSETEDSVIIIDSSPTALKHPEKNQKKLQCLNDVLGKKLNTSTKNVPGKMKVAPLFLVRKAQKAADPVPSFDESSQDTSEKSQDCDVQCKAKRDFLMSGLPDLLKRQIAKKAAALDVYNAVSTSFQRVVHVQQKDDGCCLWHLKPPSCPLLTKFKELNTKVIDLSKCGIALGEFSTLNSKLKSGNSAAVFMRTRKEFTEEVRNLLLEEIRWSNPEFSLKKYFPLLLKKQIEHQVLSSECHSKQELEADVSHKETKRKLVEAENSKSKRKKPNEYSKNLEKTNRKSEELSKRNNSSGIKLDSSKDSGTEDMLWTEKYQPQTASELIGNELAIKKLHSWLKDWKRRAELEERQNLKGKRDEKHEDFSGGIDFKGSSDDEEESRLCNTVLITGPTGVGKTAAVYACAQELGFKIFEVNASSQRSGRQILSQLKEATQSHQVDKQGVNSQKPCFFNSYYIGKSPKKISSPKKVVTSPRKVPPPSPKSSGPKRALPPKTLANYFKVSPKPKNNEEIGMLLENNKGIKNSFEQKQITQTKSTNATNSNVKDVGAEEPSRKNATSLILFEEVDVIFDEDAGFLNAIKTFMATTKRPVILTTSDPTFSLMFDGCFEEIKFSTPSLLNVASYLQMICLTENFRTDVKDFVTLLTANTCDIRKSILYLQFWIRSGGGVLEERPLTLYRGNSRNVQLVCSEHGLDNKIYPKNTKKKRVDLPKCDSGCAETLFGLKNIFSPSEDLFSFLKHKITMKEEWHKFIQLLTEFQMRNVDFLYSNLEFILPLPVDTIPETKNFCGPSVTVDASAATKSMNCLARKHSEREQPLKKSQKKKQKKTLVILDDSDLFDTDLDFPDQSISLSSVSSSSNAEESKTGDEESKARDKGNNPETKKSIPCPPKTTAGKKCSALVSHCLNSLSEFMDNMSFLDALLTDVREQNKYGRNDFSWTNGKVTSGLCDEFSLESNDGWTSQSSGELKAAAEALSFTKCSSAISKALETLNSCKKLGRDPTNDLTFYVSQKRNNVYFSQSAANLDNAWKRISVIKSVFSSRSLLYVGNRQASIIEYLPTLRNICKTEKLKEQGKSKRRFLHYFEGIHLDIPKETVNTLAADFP
Sequence of phosphoglycerate mutase (Leishmania major) (Q4Q090 1-553): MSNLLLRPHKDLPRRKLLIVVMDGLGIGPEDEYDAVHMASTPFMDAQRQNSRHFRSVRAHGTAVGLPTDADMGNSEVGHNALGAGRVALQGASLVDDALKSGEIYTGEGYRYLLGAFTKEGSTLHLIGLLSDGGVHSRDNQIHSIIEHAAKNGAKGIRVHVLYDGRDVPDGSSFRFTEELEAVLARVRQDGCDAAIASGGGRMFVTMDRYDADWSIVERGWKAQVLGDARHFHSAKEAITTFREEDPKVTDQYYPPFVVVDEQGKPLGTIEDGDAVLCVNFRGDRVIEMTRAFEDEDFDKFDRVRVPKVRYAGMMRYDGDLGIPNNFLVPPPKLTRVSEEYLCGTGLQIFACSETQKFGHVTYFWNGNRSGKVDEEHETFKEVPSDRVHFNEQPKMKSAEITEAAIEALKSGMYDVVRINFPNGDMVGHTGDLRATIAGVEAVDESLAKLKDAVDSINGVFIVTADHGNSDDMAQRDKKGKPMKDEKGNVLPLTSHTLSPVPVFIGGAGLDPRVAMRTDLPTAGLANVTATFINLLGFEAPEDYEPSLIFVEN

As for `C[C@](N)(Cc1ccc(O)c(O)c1)C(=O)O`, the Potency entry in assay [1], in assay [2], in assay [3], in assay [5], in assay [7] and in assay [8] was “inactive” throughout. Also, the Potency entry in assay [10] is “inactive”. Also, the activation in [4] was 1.25% (inactive). Moreover, the viability change in assay [5] is 0.569%. The outcome in assay [6] and in [11] was inactive. In addition, the Potency in assay [9] is 2.13 µM (active).

In the case of `Cc1cn([C@H]2C[C@H](N=[N+]=[N-])[C@@H](CO)O2)c(=O)[nH]c1=O`, the Potency entry in assay [1], in [3], in assay [5], in [9], in assay [10] and in [14] was “inactive” each time. Also, the Potency entry in [17] was “inactive”. In addition, in assay [5], the viability change worked out at 8.03%. Moreover, the compound was called inactive in [6], in assay [12], in assay [13], in assay [15] and in assay [16].

Consider `CC(=O)OCC(CCn1cnc2cnc(N)nc21)COC(C)=O`, for which the Potency entry in [1] and in assay [10] was “inactive” each time.

Consider `CS(=O)(=O)CCNCc1ccc(-c2ccc3ncnc(Nc4ccc(OCc5cccc(F)c5)c(Cl)c4)c3c2)o1`, for which the Potency entry in assay [1] and in assay [10] was “inactive” in each case.

Regarding `CC(C)(Oc1ccc(C2CC2(Cl)Cl)cc1)C(=O)O` (configuration not stated), the Potency result in assay [1], in [2], in assay [3], in [5], in assay [7] and in assay [8] was “inactive” in each case. In addition, the Potency result in assay [9], in assay [10] and in [14] was “inactive” in each case. The viability change in [5] is 9.29%. The compound was classed as inactive in assay [6], in assay [12], in [15] and in [19]. In addition, the activation in [18] is -8.82% (inactive).

As to `O=C1c2c(O)ccc(O)c2C(=O)c2c(NCCNCCO)ccc(NCCNCCO)c21`, the Potency result in assay [1], in [2], in [7], in assay [20] and in [8] was “inactive” each time. The Potency in assay [3] was 4.61 µM (active). Moreover, the activation in [4] was 0.938% (inactive). Moreover, in assay [6], the compound was called inactive.

For the compound `CC(C)(C)C(=O)Oc1ccc(S(=O)(=O)Nc2ccccc2C(=O)NCC(=O)O)cc1`, the Potency result in [1] and in assay [10] was “inactive” in each case.

For `Nc1nnc(-c2cccc(Cl)c2Cl)c(N)n1`, the Potency entry in assay [1], in [2], in assay [3], in assay [5], in [7] and in assay [20] was “inactive” in each case. The Potency entry in assay [9], in [10] and in [14] was “inactive” throughout. Also, the activation in [4] was 0.938% (inactive). In addition, the viability change in assay [5] is -4.23%. Further, the result in [6], in [12], in assay [13] and in [11] was inactive.

Regarding `CN(C)C(=N)N=C(N)N`, in [1], the Potency result is “inactive”.

In the case of `CN(C)c1nc(N(C)C)nc(N(C)C)n1`, the Potency result in [1], in assay [2], in assay [3], in assay [5], in [7] and in assay [20] was “inactive” in each case. In addition, the Potency entry in assay [10] and in assay [14] was “inactive” in each case. Also, the activation in assay [4] is 0.188% (inactive). Further, the viability change in assay [5] amounted to 0%. In addition, the outcome in assay [6], in [12] and in assay [13] was inactive.

With `Cc1cc(C(C)(C)C)cc(C)c1CC1=NCCN1`, the Potency entry in [1], in assay [2], in [3], in [5], in assay [7] and in assay [10] was “inactive” throughout. Besides, the viability change in [5] stood at 1.17%. For the same compound, the call in [6] and in assay [12] was inactive.
